# According to PubChem BioAssay:
# Calls of active or inactive are those of the source. Unless noted, no rule for the calls is given here.
# Experiments:
# [1] = HepG2 liver cancer cell viability effects, profiling panel, resazurin fluorescence, 24 h, PK04 Diversity Set (AID 1172); conditions: higher = more signal; also: test concentration not given here
# [2] = basal S. cerevisiae growth modulation, no modifier, primary screen, OD600, strain BY4716, 24 h, basal condition (AID 1173); conditions: OD600, 24 h, higher = more signal, called active from +8 up or from −8 down
# [3] = MM1S myeloma cell viability, profiling panel, resazurin fluorescence, basal, 24 h, PK04 Diversity Set (AID 1174); conditions: higher = more signal, called active from +8 up or from −8 down;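 also: MM1S multiple myeloma cell line; test concentration not given here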
# [4] = target: Dihydroorotate dehydrogenase (quinone), mitochondrial (Plasmodium falciparum (isolate 3D7)) (UniProt Q08210); test: PfDHODH enzyme inhibitors, primary screen, biochemical, C-terminal His tag, absorbance 600 nm (AID 1175); conditions: DCIP absorbance 600 nm, higher = more signal, called active from +8 up or from −8 down;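 also: recombinant parasite enzyme with a five histidine tag at its C terminus; test concentration not given here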
# [5] = P. aeruginosa biofilm formation inhibitors, primary screen, strain PAO1, LB-PBS medium, absorbance 600 nm (AID 1176); also: test concentration not given here; conditions: P. aeruginosa PAO1 growth/biofilm, A600, 12 h; higher = more signal
# [6] = S. cerevisiae RM11-1a growth modifiers, primary screen, strain RM11-1a, OD600, basal, 24 h (AID 1177); conditions: OD600, 24 h, higher = more signal, called active from +8 up or from −8 down;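 also: cultures grown under basal conditions with no added stressor; test concentration not given here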
# [7] = E. coli acrAB mutant growth effects, primary screen, E. coli filamentation inducers, strain DRC39, OD650, 24 h (AID 1178); conditions: higher = more signal, called active from +8 up or from −8 down;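 also: growth measured as culture turbidity by optical density at 650 nm; test concentration not given here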
# [8] = E. coli acrAB mutant growth effects, primary screen, E. coli filamentation inducers, strain DRC39, OD650, 48 h (AID 1179);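 also: screen aims at cell division blockers that make cells filament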; conditions: E. coli DRC39 delta-acrAB growth, higher = more signal, called active from +8 up or from −8 down
# [9] = RPMI8226 myeloma cell viability, profiling panel, resazurin fluorescence, basal, 24 h, PK04 Diversity Set (AID 1180); conditions: higher = more signal;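 also: RPMI8826 multiple myeloma cell line at 5000 cells per well; test concentration not given here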
# [10] = target: E3 ubiquitin-protein ligase XIAP (Homo sapiens) (UniProt P98170); test: XIAP binders, primary screen, biophysical, small-molecule microarray, fluorescence 635 nm (AID 1181); conditions: small-molecule microarray binding, higher = more signal;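 also: score merges 667 nm emission and signal to noise over triplicate slides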
# Chain of E3 ubiquitin-protein ligase XIAP (Homo sapiens) (P98170 whole entry, looked up): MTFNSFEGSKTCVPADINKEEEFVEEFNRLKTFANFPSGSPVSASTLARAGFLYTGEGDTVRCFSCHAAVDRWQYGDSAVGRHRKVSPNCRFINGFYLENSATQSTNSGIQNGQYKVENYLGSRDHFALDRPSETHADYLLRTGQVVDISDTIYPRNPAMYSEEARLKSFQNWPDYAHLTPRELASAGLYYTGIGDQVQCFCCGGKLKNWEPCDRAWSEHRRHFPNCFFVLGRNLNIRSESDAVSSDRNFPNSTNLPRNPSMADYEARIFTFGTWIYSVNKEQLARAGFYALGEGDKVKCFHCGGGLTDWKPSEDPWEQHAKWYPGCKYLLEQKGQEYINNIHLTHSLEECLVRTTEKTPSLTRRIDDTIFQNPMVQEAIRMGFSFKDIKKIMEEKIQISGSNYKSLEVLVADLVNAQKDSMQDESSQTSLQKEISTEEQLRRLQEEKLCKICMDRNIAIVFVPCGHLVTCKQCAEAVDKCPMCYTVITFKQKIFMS
# Chain of Dihydroorotate dehydrogenase (quinone), mitochondrial (Plasmodium falciparum (isolate 3D7)) (Q08210 whole entry, looked up): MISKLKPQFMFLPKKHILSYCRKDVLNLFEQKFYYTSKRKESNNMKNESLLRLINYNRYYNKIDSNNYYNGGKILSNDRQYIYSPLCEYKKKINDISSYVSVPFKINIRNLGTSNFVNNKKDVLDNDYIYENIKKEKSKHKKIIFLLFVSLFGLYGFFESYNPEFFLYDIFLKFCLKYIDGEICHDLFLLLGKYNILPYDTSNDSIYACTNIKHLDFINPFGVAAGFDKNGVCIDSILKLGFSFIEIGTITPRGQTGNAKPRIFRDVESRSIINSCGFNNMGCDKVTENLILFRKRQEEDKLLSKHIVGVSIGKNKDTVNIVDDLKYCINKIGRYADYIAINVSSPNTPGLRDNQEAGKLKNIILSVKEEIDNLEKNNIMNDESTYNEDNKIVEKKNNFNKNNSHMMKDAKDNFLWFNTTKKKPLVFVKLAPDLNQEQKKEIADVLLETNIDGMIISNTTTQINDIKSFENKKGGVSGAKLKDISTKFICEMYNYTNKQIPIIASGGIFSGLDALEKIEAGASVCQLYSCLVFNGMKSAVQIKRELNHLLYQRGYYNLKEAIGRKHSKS
Compound,z-score [1],z-score [2],z-score [3],composite z-score [4],z-score [5],z-score [6],z-score [7],z-score [8],z-score [9],composite z-score [10]
CC(C)[Si](C#C[Si](C(C)C)(C(C)C)C(C)C)(O[C@H](c1ccccc1)c1cn(Cc2ccccc2)nn1)C(C)C,0.918,1.6 (inactive),0.869 (inactive),0.367 (inactive),0.0885 (inactive),1.14 (inactive),-0.177 (inactive),0.662 (inactive),1.43,0.0368
COC(=O)C1(CC(C)C)C=C2C(=C(c3ccccc3)C(=O)C2C)CN1 (stereo not given),-1.21,0.397 (inactive),-2.14 (inactive),-1.58 (inactive),0.647 (inactive),0.168 (inactive),-0.33 (inactive),0.208 (inactive),-1.27,-0.0133
CN(C)C(=O)[C@]1(Cc2ccccc2CN=[N+]=[N-])N=C(c2ccc(OCCCO)cc2)O[C@@H]1c1ccccc1,0.747,-0.948 (inactive),-0.535 (inactive),-0.366 (inactive),-0.137 (inactive),0.787 (inactive),0.294 (inactive),-0.296 (inactive),-1.16,-0.127
CO[C@H]1O[C@H](CO)[C@@H](OC(=O)Nc2ccccc2)[C@H](OC(=O)c2cc3ccccc3[nH]2)[C@H]1OC(=O)c1cc2ccccc2[nH]1,-1.09,-0.388 (inactive),-1.59 (inactive),-0.49 (inactive),0.125 (inactive),-0.643 (inactive),1.54 (inactive),1.45 (inactive),-1.64,0.246
COc1ccc(CCNC(=O)[C@@H]2c3ccccc3C(=O)N(C3CCCCC3)[C@H]2c2ccc(CO)cc2)cc1,-0.0966,0.162 (inactive),-0.298 (inactive),0.77 (inactive),1.32 (inactive),0.726 (inactive),-0.712 (inactive),-1.39 (inactive),0.978,-0.0349
[N-]=[N+]=Nc1ccccc1C[C@]1(C(=O)N2CCOCC2)COC(c2ccc(OCCCO)cc2)=N1,1.27,-3.78 (inactive),0.632 (inactive),0.265 (inactive),-0.537 (inactive),-0.85 (inactive),1.08 (inactive),0.906 (inactive),1.02,0.138
CCCCC(CC)C(O)C1C=CC2C(=O)N(C)C(=O)C2N1Nc1ccccc1 (stereo not given),-0.339,-0.027 (inactive),-0.916 (inactive),-0.206 (inactive),0.723 (inactive),0.468 (inactive),-0.861 (inactive),-0.389 (inactive),-0.97,0.0297
[N-]=[N+]=Nc1ccccc1C[C@]1(C(=O)NCCN2CCOCC2)COC(c2ccc(OCCCO)cc2)=N1,1.14,-1.84 (inactive),0.892 (inactive),0.137 (inactive),0.289 (inactive),-0.71 (inactive),0.947 (inactive),0.361 (inactive),1.13,-0.237
Cc1ccc(S[C@]2(C(=O)NCc3ccccc3)CC(=O)N(C3CCCCC3)[C@@H]2c2ccc(CO)cc2I)cc1,-0.636,-0.799 (inactive),-1.82 (inactive),-0.11 (inactive),0.82 (inactive),-0.505 (inactive),0.509 (inactive),0.323 (inactive),-2.24,-0.0095
Cc1ccccc1C(O)C1C=CC2C(=O)NC(=O)C2N1Nc1ccccn1 (stereo not given),-1.07,1.21 (inactive),-0.777 (inactive),1.57 (inactive),0.543 (inactive),0.487 (inactive),-0.387 (inactive),-0.316 (inactive),-0.489,0.127
C=C[C@H]1C(C(=O)OCC)=CC[C@@H](c2ccccc2)N1S(=O)(=O)c1ccc(C)cc1,0.149,1.32 (inactive),-0.172 (inactive),0.319 (inactive),0.257 (inactive),1.39 (inactive),-0.621 (inactive),-0.183 (inactive),-0.667,0.199
COCCOC(=O)N1C(=O)[C@@]2(c3cc(C#CC4=CCCCC4)ccc31)[C@H](c1ccccc1OCCO)N1[C@H](c3ccccc3)[C@H](c3ccccc3)OC(=O)[C@H]1[C@@H]2C(=O)NC[C@H](O)c1ccccc1,-1.14,0.861 (inactive),-2.19 (inactive),-0.158 (inactive),1.92 (inactive),2.08 (inactive),-0.609 (inactive),-0.255 (inactive),-3.52,-0.0476
[N-]=[N+]=Nc1ccccc1C[C@@]1(C(=O)NCCN2CCOCC2)N=C(c2ccc(OCCCO)cc2)O[C@@H]1c1ccccc1N=[N+]=[N-],-1.02,-3.4 (inactive),-2.12 (inactive),0.322 (inactive),-0.124 (inactive),0.26 (inactive),-0.229 (inactive),-1.02 (inactive),-2.02,0.17
COC(=O)[C@@]1(Cc2ccc(OC)cc2)[C@H]2c3cc(C(=O)N(C)C)n(Cc4ccc(C)o4)c3C[C@H]2CN1C(=O)c1ccccc1,-0.239,0.256 (inactive),-3.45 (inactive),0.376 (inactive),-0.719 (inactive),1.54 (inactive),0.502 (inactive),-0.0131 (inactive),-4.83,0.072
CC1CC/C=C\[C@H]2OC34C=CCN(C(C)C)C(=O)[C@H]3N(CCO)C(=O)[C@@H]4C2C(=O)O1 (stereo not given in full),-0.961,0.486 (inactive),0.802 (inactive),0.705 (inactive),-0.413 (inactive),0.651 (inactive),0.764 (inactive),0.341 (inactive),0.838,0.0484
CCCN1C(=O)[C@]2(Cc3ccccc31)N=C(c1ccc(OCCCO)cc1)O[C@@H]2c1ccccc1,-0.222,-1.72 (inactive),-1.31 (inactive),1.16 (inactive),0.0279 (inactive),1.4 (inactive),1.15 (inactive),-0.413 (inactive),-0.804,0.0605
COc1ccc([Si](C)(C)[C@H]2[C@H](CC(=O)N3CCC[C@H]3CO)O[C@@]3(C(=O)N(Cc4ccc(N5CCOC5=O)cc4)c4ccccc43)[C@@H]2C)cc1,-0.0717,0.686 (inactive),-0.255 (inactive),-2.97 (inactive),0.189 (inactive),1.35 (inactive),0.0286 (inactive),-0.16 (inactive),-0.404,-0.0356
COCCOC(=O)N1C(=O)[C@@]2(c3cc(C#CC4(O)CCCCCC4)ccc31)[C@H](C(=O)Nc1nc3ccccc3s1)[C@H]1C(=O)O[C@H](c3ccccc3)[C@H](c3ccccc3)N1[C@@H]2c1ccc(O)cc1,-0.0328,-0.873 (inactive),-0.858 (inactive),-1.03 (inactive),0.598 (inactive),1.24 (inactive),0.487 (inactive),0.613 (inactive),-0.945,-0.0274
CCOC(=O)C[C@H]1[C@H](OC(=O)c2ccc(-c3ccccc3)cc2)[C@@H](NC(=O)CC(C)C)c2cc(OCCCO)ccc2N1C(=O)c1ccc2ccccc2n1,1,-0.677 (inactive),0.722 (inactive),-1.31 (inactive),-0.382 (inactive),-0.248 (inactive),0.102 (inactive),0.327 (inactive),0.517,-0.134
C=C(COC)C(=O)CC[C@@H](OC(C)=O)c1cccc(OCCO)c1,-0.434,0.823 (inactive),-0.0743 (inactive),0.0704 (inactive),-0.329 (inactive),1.17 (inactive),0.858 (inactive),0.503 (inactive),-0.929,-0.263
N[C@@H](Cc1ccccc1)C(=O)NCc1cn(Cc2ccccc2)nn1,0.68,-1.38 (inactive),0.323 (inactive),-0.777 (inactive),-0.452 (inactive),-0.0114 (inactive),1.35 (inactive),0.614 (inactive),0.449,-0.227
COc1ccccc1CN1C(=O)c2ccccc2[C@](Cc2ccccc2I)(C(=O)O)[C@@H]1c1ccc(CO)cc1,-0.569,-1.49 (inactive),-0.0504 (inactive),-0.0436 (inactive),0.416 (inactive),0.0183 (inactive),0.706 (inactive),0.602 (inactive),0.437,0.133
CC(C)NC(=O)[C@@]1(C)c2ccccc2C(=O)N(Cc2ccc(OC(F)(F)F)cc2)[C@H]1c1ccc(CO)cc1,-1.09,0.154 (inactive),0.796 (inactive),-0.852 (inactive),0.559 (inactive),0.973 (inactive),-0.048 (inactive),-0.6 (inactive),0.959,-0.217
CCCC1(C(=O)OC)C=C2C(=C(C)C(=O)C2C)CN1 (stereo not given),-1.11,1.99 (inactive),-1.23 (inactive),-1.8 (inactive),0.343 (inactive),0.338 (inactive),-0.715 (inactive),0.0101 (inactive),-1.88,0.258
CCOC(=O)[C@@H]1CCCCN1C(=O)C(=O)OC,-0.165,0.016 (inactive),-0.05 (inactive),0.0044 (inactive),-0.255 (inactive),0.245 (inactive),-0.26 (inactive),-0.253 (inactive),-0.64,0.269
C=CC[C@@H](OC(=O)Nc1ccc(OC)cc1)c1ccc(O)c(F)c1,-1.33,-16.3 (active),-1.32 (inactive),-2.55 (inactive),0.79 (inactive),-22 (active),0.924 (inactive),0.41 (inactive),-0.895,-0.0441
